In the library only some 19% were active in any assay of this set; here they are far more common.
Pf growth 48h: inhibits P. falciparum growth in the first generation, 48 h; P. falciparum luciferase growth in erythrocytes, 48 h; Potency, µM (top dose mostly 28.7 µM), inactives show at the highest dose activity change, negative = inhibition, actives largely listed as inhibitors; 5.9% of 310,000 active; AID 504832; also: potency is read from the fitted curve at half-maximal effect; % is scaled to controls: 0 for no effect and ±100 for the full control effect
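Compounds are pin-transferred into medium, infected erythrocytes (2% hematocrit, 0.1% parasitemia final) are added, and plates sit one parasite generation at 37 C in 5% CO2. Detection reagent is then added and luminescence measured.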
Shiga inhibitor: inhibitors of Shiga toxin in Vero cells; AID 2315; Vero cells, Shiga toxin protein synthesis inhibition reporter; 9.2% of 290,000 active; inhibition, % at 38.7 µM; in the data active = inhibition mostly above about 28%, no sharp cut-off; inactive = mostly below about 43%; also: 0% is about no effect
Cycloheximide cs: affects cycloheximide protein synthesis inhibition readout, counter-screen; max response, %; AID 2314; 12% of 300,000 active; cell reporter, cycloheximide protein synthesis inhibition counterscreen; in the data active = max response mostly above about 13%, no sharp cut-off; inactive = mostly below about 14%; also: read at 38.3 µM for the half of the compounds with a filed dose; 0% is about no effect
Pf growth 96h: P. falciparum growth inhibition at 96 hour, primary screen for plastid delayed-death inhibitors; Potency, µM (top dose mostly 28.7 µM), inactives show top-dose activity change, negative = inhibition, hits mostly inhibitors; 6.9% of 320,000 active; P. falciparum luciferase reporter growth, 96 h; AID 504834; also: potency is read from the fitted curve at half-maximal effect; % is scaled to controls: 0 for no effect and ±100 for the full control effect
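Infected RBCs, 2% Hct / 0.05% parasitemia final; luciferase-reporter P. falciparum; cpd 96 h, 37 C, 5% CO2; luciferase detection reagent; luminescence.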
SARS PLP yeast: SARS-CoV PLP inhibition in yeast | S. cerevisiae expressing SARS-CoV PLpro, growth rescue | Potency, µM (titrated, usually from 32.9 µM), inactives show at the highest dose activity, positive = growth rescue, actives largely listed as activators | 0.19% of 330,000 active; calls by dose curve; also: potency is read from the fitted curve at half-maximal effect; 0% is about no effect; nearly all actives have a fitted effect of over 55% in size
AMA1-RON2 inh: inhibitors of Plasmodium falciparum AMA1-RON2 interaction. AlphaScreen AMA1-biotinylated RON2 peptide binding. 0.2% of 360,000 active. Potency, µM (series often up to 58.2 µM), for inactives: at the highest dose activity change, negative = inhibition, actives largely listed as inhibitors;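 also: potency is read from the fitted curve at half-maximal effect; 0% = vehicle wells and -100% = peptide control; nearly all actives have a fitted effect of over 45% in size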
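AMA1 (3D7) with his tag at 25 nM final met compounds first, then biotinylated RON2 peptide at 25 nM; detection used donor plus acceptor beads, 10 µg/mL apiece, read by AlphaScreen after 30 min at room temperature.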
* hit, by the source's call; [ ] = dose if it differs, or a comment. Unless noted, calls follow the shape of the dose curve; as a rule, active = well fitted curve in the direction sought with a large enough effect; inconclusive = small, poorly fitted or top-dose-only effect, or another doubt; inactive = no such curve, though single readings can be large; an effect the other way counts as inactive or inconclusive.

What do the screens show for `O=c1ccc(-c2nc3ccccc3n2Cc2ccccc2Cl)c[nH]1`?
Pf growth 48h: -33.5%; Shiga inhibitor: -10.3; Cycloheximide cs: -3.2; Pf growth 96h: inconclusive; SARS PLP yeast: 0.0%; AMA1-RON2 inh: -15.7%

Results for CC(CC(=O)Nc1ccc(Cl)c(S(=O)(=O)N2CCOCC2)c1)c1ccccc1 (stereo unspecified) ?
Pf growth 48h: 11.7µM*; Pf growth 96h: inconclusive; SARS PLP yeast: -2.7%; AMA1-RON2 inh: 0.0%

Results for Cc1nn(C)c(C)c1CNC(=O)c1cc2n(n1)C(C(F)(F)F)CC(c1cccs1)N2 (stereo unspecified) ?
Pf growth 48h: -6.2%; Shiga inhibitor: -3.7; Cycloheximide cs: -2.1; Pf growth 96h: 7.38µM*; SARS PLP yeast: 2.2%; AMA1-RON2 inh: 3.2%

Results for COc1cc(C(=O)NCC2(N(C)C)CCCCC2)ccc1OCc1ccccc1 ?
Pf growth 48h: inconclusive; Shiga inhibitor: -4.4; Cycloheximide cs: -4.7; Pf growth 96h: 9.28µM*; SARS PLP yeast: 29.7%; AMA1-RON2 inh: 15.9%

How did CN(C(=S)NC(=O)c1ccc(Br)o1)c1ccccc1 do in these assays?
Pf growth 48h: 12.0%; Shiga inhibitor: 29.7*; Cycloheximide cs: 11.0; Pf growth 96h: 36.3%; SARS PLP yeast: -13.3%; AMA1-RON2 inh: 54.3%

Results for OCC1(CCc2ccccc2)CCN(C/C=C/c2ccccc2)CC1 ?
Pf growth 48h: inconclusive; Shiga inhibitor: -7.8; Cycloheximide cs: -1.1; Pf growth 96h: 265.1%; SARS PLP yeast: -4.0%; AMA1-RON2 inh: -10.8%

What do the screens show for `Cc1[nH]c(=O)sc1C(=O)NCc1ccc([N+](=O)[O-])cc1`?
AMA1-RON2 inh: -3.7%

Results for COc1cc(CNCCc2ccccc2)cc(Cl)c1OCc1ccccc1 ?
Pf growth 48h: 8.28µM*; Shiga inhibitor: -18.9; Cycloheximide cs: -9.5; Pf growth 96h: 149.7%; SARS PLP yeast: -1.8%; AMA1-RON2 inh: -9.3%

What do the screens show for `CCOC(=O)CNC(=O)N(CCOC)CC1CCCN(C2Cc3ccccc3C2)C1` (stereo unspecified)?
Pf growth 48h: 0.6%; Shiga inhibitor: -5.4; Cycloheximide cs: -2.0; Pf growth 96h: -30.8%; SARS PLP yeast: -0.9%; AMA1-RON2 inh: -5.3%

How did CCCCOC(=O)Nc1nnc(C(C)C)s1 do in these assays?
Pf growth 48h: inactive; Shiga inhibitor: 118.8*; Cycloheximide cs: 36.9*; Pf growth 96h: 61.8%; SARS PLP yeast: -4.4%; AMA1-RON2 inh: -1.9%

Results for CC(OC(=O)CN1C(=O)NC2(CCCC2)C1=O)C(=O)c1ccccc1 (stereo unspecified) ?
Pf growth 48h: 8.3%; Pf growth 96h: 45.9%; SARS PLP yeast: 1.0%; AMA1-RON2 inh: 12.7%

How did CCCn1c(CCC(=O)O)ccc1-c1ccc(F)cc1 do in these assays?
Pf growth 48h: 12.0%; Shiga inhibitor: -9.3; Cycloheximide cs: -1.6; Pf growth 96h: 9.28µM*; SARS PLP yeast: -5.7%; AMA1-RON2 inh: -2.4%

Results for COC(=O)c1ccc(-n2c(CCC(=O)O)ccc2-c2ccccc2)cc1 ?
Pf growth 48h: -3.3%; Shiga inhibitor: 28.3; Cycloheximide cs: 10.7; Pf growth 96h: 3.7µM*; SARS PLP yeast: -3.9%; AMA1-RON2 inh: -3.9%

What do the screens show for `O=C(Nc1ccc2c(c1)oc1ccccc12)c1ccc(Br)o1`?
Shiga inhibitor: 55.8; Cycloheximide cs: 27.8; Pf growth 96h: -26.5%; SARS PLP yeast: -11.5%; AMA1-RON2 inh: -4.2%

Results for CC(C)C1C(c2ccccc2)N(C)C(c2ccccc2)CC1(O)c1ccccc1 (stereo unspecified) ?
Pf growth 48h: inconclusive; Shiga inhibitor: -11.7; Cycloheximide cs: -2.3; SARS PLP yeast: -2.6%; AMA1-RON2 inh: -2.6%

Results for O=c1oc2ccccc2c(NC(c2ccccc2)c2ccccc2)c1[N+](=O)[O-] ?
Pf growth 48h: 10.4µM*; Shiga inhibitor: -3.4; Cycloheximide cs: -5.4; Pf growth 96h: 162.8%; SARS PLP yeast: 5.6%; AMA1-RON2 inh: -25.7%

What do the screens show for `COc1ccc(C(=O)N/N=C/c2cccnc2)cc1`?
Shiga inhibitor: 54.5*; Cycloheximide cs: 29.3*; Pf growth 96h: 12.6%; SARS PLP yeast: 2.3%; AMA1-RON2 inh: 4.4%

How did O=C(NN=Cc1c(O)ccc2ccccc12)c1ccc2c(c1)OCO2 do in these assays?
SARS PLP yeast: 1.1%; AMA1-RON2 inh: 78.9%

What do the screens show for `COc1ccc(-c2nnnn2CCc2ccccc2)cc1`?
Pf growth 48h: 21.1%; Shiga inhibitor: 23.1; Cycloheximide cs: 19.0*; Pf growth 96h: 12.3%; SARS PLP yeast: 3.2%; AMA1-RON2 inh: -5.8%

Results for COc1cc(NC(=O)Cn2c(=O)n(-c3cccc(C)c3)c(=O)c3c(C)c(C)sc32)cc(OC)c1 ?
Pf growth 48h: -1.2%; Shiga inhibitor: -6.4; Cycloheximide cs: -1.2; Pf growth 96h: 61.9%; SARS PLP yeast: 6.6%; AMA1-RON2 inh: -20.7%

Results for CCOC(=O)C1C(=O)CC(C)(O)C(C(=O)OCC)C1c1ccc(OCC)cc1 (stereo unspecified) ?
Pf growth 48h: -10.9%; Shiga inhibitor: -7.2; Cycloheximide cs: 0.5; Pf growth 96h: 37.2%; SARS PLP yeast: 7.7%; AMA1-RON2 inh: -0.5%

What do the screens show for `CCOc1cc(C(N)=O)cc(Cl)c1OCc1ccccc1`?
Pf growth 48h: -1.1%; Shiga inhibitor: -2.5; Cycloheximide cs: -1.0; Pf growth 96h: 14.9%; SARS PLP yeast: -5.4%; AMA1-RON2 inh: 1.2%

Results for NC(=O)c1cc(N2C(=O)C=CC2=O)ccc1Cl ?
Pf growth 48h: 2.33µM*; Shiga inhibitor: -2.5; Cycloheximide cs: 19.6; Pf growth 96h: 0.0%; SARS PLP yeast: -10.6%; AMA1-RON2 inh: -1.9%

How did Cc1cc(C)cc(NC(=O)CN2CCN(CCN=CC3=C(O)CC(c4ccc(Cl)cc4)CC3=O)CC2)c1 (stereo unspecified) do in these assays?
Pf growth 48h: 7.1%; Shiga inhibitor: 16.4; Cycloheximide cs: -3.7; Pf growth 96h: 23.1%; SARS PLP yeast: -0.9%; AMA1-RON2 inh: 0.0%

What do the screens show for `CC1(C)CC(=O)C(N=Nc2ccc(C(F)(F)F)cc2[N+](=O)[O-])=C(O)C1`?
Pf growth 48h: inconclusive; Shiga inhibitor: -11.9; Cycloheximide cs: -1.5; Pf growth 96h: -20.3%; SARS PLP yeast: -4.2%; AMA1-RON2 inh: inconclusive

How did COc1ccc(-c2nc3n(n2)C(c2ccncc2)C(C(N)=O)=C(C)N3)cc1 (stereo unspecified) do in these assays?
Pf growth 48h: -2.9%; Shiga inhibitor: -6.5; Cycloheximide cs: -2.2; Pf growth 96h: inconclusive; SARS PLP yeast: 5.2%; AMA1-RON2 inh: 6.5%

Screening results: PubChem BioAssay, National Center for Advancing Translational Sciences (NCATS)
